Among all 310,000 compounds or so, about 14,000 (4.5%) showed an effect of 50% or more. The effect is printed as a negative number. This excerpt belongs to a sample that is enriched for strong results.
These compounds were tested against human ether-à-go-go-related gene (hERG) potassium channel (human, UniProt Q12809) (assay: primary screen, population patch clamp on CHO cells stably expressing hERG; higher = less effect of the substance).
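Note: peak tail current of the secondary pulse compared with the same well before compound.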

human ether-à-go-go-related gene (hERG) potassium channel, sequence (Q12809 whole entry, looked up): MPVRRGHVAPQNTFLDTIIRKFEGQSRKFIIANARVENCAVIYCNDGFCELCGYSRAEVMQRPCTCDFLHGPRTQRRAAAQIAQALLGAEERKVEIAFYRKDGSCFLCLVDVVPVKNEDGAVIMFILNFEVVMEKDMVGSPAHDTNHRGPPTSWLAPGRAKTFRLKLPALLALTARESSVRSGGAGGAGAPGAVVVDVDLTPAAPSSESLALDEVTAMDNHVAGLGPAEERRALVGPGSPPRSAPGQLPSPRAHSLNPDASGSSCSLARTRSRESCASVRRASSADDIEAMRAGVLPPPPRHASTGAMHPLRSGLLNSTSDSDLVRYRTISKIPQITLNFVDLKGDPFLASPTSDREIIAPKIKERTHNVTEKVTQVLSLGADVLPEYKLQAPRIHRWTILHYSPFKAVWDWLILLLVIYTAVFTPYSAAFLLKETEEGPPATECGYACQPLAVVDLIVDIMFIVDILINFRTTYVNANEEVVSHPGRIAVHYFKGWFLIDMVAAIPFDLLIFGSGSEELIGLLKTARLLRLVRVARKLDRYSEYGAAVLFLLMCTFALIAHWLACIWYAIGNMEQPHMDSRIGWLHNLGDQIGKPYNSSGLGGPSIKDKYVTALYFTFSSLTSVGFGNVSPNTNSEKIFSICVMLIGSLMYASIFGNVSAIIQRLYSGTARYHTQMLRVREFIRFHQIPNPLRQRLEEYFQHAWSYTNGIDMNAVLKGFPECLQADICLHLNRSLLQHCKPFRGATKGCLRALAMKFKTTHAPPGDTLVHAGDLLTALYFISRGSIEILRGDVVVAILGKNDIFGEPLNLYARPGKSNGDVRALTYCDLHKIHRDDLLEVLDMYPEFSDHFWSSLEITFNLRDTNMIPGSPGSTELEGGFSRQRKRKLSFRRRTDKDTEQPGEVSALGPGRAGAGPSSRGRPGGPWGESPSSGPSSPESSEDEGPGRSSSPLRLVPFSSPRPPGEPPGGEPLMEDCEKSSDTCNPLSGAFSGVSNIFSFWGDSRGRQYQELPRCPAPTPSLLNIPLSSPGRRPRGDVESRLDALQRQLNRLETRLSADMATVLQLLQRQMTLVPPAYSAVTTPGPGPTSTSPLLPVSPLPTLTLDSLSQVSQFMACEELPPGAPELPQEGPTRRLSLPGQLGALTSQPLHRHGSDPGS

SMILES | hERG current change (%, negative = inhibition) at 10uM [%]
CCCn1cc(CN2CCCC(C(=O)c3ccc4c(c3)OCO4)C2)c(C)n1 (centres unmarked) | -55.4
COC(=O)CCCC(=O)N1CCCC(C(=O)c2ccccc2SC)C1 (centres unmarked) | -8.08
O=C(NCCCC1CCCC1)C1CCC(=O)N(Cc2ccccc2F)C1 (centres unmarked) | -9.03
CCOc1ccc(N(CC(=O)Nc2ccc(OC)cc2)S(C)(=O)=O)cc1 | 3.39
COCCN1C(=O)CC(NNC(=O)c2ccc(S(=O)(=O)N3CCCC3)cc2)C1=O (centres unmarked) | 10
C=C(C)CN(CC)Cc1c(C(=O)N(C)CCCC)nc2ccccn12 | -20.7
CCCCN(CCCNC(=O)CN1C(=O)COc2ccc(S(=O)(=O)N3CCC(C)CC3)cc21)Cc1ccccc1 | -76.6
CN1CCN(CC(=O)Nc2cc(N(C)C)nc3ccccc23)CC1.Cl | 8.25
O=S1(=O)CCN(Cc2ccc(Cl)c(Cl)c2)CC1 | 6.46
CC(C)(C)c1ccc(-c2cc(C(=O)NNC(=O)Nc3ccccc3)c3ccccc3n2)cc1 | 13.6
CC(=O)c1sc(NC(=O)C2CC(=O)N(Cc3ccccc3)C2)nc1-c1ccccc1 (centres unmarked) | -15
Cc1sc2ncnc(N3CCC(C(=O)Nc4ccc(Br)cc4Br)CC3)c2c1C | -7.07
COc1ccc(N2CCN(CCNC(=O)Nc3ccc(C)c(Cl)c3)CC2)cc1 | 15.9
CCCNC(=O)CSc1nccn1Cc1ccco1 | 0.203
Cc1ccc(/C=N/c2sc3c(c2C(N)=O)CCCC3)o1 | 23.3
Brc1ccc(-n2cc(-c3ccccc3)c3c(NN4CCOCC4)ncnc32)cc1 | -15.7
COc1ccc(-c2cc(C)no2)cc1S(=O)(=O)N(C)c1ccc(C)cc1 | -29.6
CSCCC(NC(=O)C1CCC(C)CC1)C(=O)O (centres unmarked) | 16.6
CCCn1c(NCc2cccs2)nc2ccccc21 | -29.3
CCN1C(=O)C(CC(=O)Nc2ccc(OC)cc2)N(CCN2CCOCC2)C1=S (centres unmarked) | -4.13
COc1cccc(NC(=O)C(Sc2nc3ccccc3c(=O)n2CC(C)C)c2ccccc2)c1 (centres unmarked) | 11.8

SMILES | hERG current change (%, negative = inhibition) at 10uM [%]
COc1ccc(N2CC(C(=O)N3CCN(C(=O)c4ccco4)CC3)CC2=O)cc1 (centres unmarked) | -53.3
O=C1CCC(=O)N1OCCCOc1ccc2c(c1)CCC2 | 1.61
COc1ccc(OCC#CCN2CCC(C)CC2)cc1.O=C(O)C(=O)O | -11.4
CC1(C)CC(CCN)(Cc2ccccc2Cl)CCO1 (centres unmarked) | -1.1
CCc1ccc(C(=O)NNC(=O)CCN2CCN(Cc3ccccc3)CC2)cc1 | -19.8
O=C(CN1CCN(S(=O)(=O)c2ccc(Br)cc2)CC1)Nc1ccccc1C(=O)c1ccccc1 | 1.26
CCN(CC)C(=O)Oc1nnc(SC(C)C)n1-c1ccc(Cl)cc1 | -4.75
CCOC(=O)c1c(CSc2ccc(CC)cc2)oc2ccc(O)c(CN(C)C)c12.Cl | -55.3
COc1cccc(OCC(O)CN2C(C)CCCC2C)c1.Cl (centres unmarked) | 10.8
Cc1ccccc1CN1C2=NCCCN2c2ccccc21.Cl | -68
Cc1cccc(N2CCN(C(=O)COc3cc(=O)n(C)c4ccccc34)CC2)c1C | -61.2
COc1ccccc1/C=C1\SC(=O)N(CC(=O)N(C)C2CCS(=O)(=O)C2)C1=O (centres unmarked) | 11.5
Cl.O=C(CSc1nc2ccccc2[nH]1)N1CCN(C(=O)c2ccco2)CC1 | -23.4
C1CCCCC1.OCCN1CCN(C2Cc3cc(Cl)ccc3Sc3ccc(Cl)cc32)CC1 (centres unmarked) | 9.86
COC(=O)CSc1nn(-c2ccc(F)cc2)c(=S)s1 | -2.71
O=C(Cn1ccsc1=NC(=O)c1ccco1)c1ccccc1 | -6.93
Cc1ccc(CNC(=O)CN2CCN(Cc3ccc(Cl)cc3)C2=O)cc1 | -20.9
Cc1nnc(NC(=O)CN2CCN(Cc3ccccc3Cl)CC2)s1 | 6.08
CS(=O)(=O)N(CC(=O)N1CCOCC1)c1cccc([N+](=O)[O-])c1 | 6.28
O=C(CCNC(=O)N1CCn2c1nc1ccccc12)NCc1ccc(F)cc1 | -6.29
CCC(C)(C)C1CCC(NC(=O)N2CCN(c3ccccc3O)CC2)CC1 (centres unmarked) | -6.84

SMILES | hERG current change (%, negative = inhibition) at 10uM [%]
COC(=O)C1=CN(CCCN2CCCC2=O)C=C(C(=O)OC)C1c1cccs1 | -25.1
Cc1cc(Cl)ccc1N(CC(=O)NCc1ccccc1)S(C)(=O)=O | -1.12
Cc1ccc(/C=C/C(=O)N(Cc2cccs2)C2CCS(=O)(=O)C2)cc1 (centres unmarked) | -79
Cc1cc2oc(=O)cc(C)c2c(=O)o1 | -65.8
CCNC(=O)NC(=O)COC(=O)CCc1nc(=O)c2ccccc2n1C | 4.87
CC1(C)Cc2c(sc(NC(=O)c3ccc(Br)o3)c2C#N)CO1 | 16.6
O=C(CSc1nc2ccc([N+](=O)[O-])cc2s1)NCC1CCCO1 (centres unmarked) | -54.4
O=C(c1cc(-c2cccc(Cl)c2)nc2ccccc12)N1CCCC1 | -40.2
CC(=O)c1cccc(OCC(=O)N(C)CC(=O)Nc2ccc(F)cc2)c1 | -8.68
Cc1ccc(Nc2ccc(C(=O)O)cc2[N+](=O)[O-])cc1 | 15.1
CCOC(=O)C1(CCOc2ccccc2)CCN(Cc2ccc(O)cc2)CC1 | -85.1
O=C(O)c1ccccc1-c1cc2ccccc2[nH]1 | 19.7
O=C(COc1ccc(Br)cc1CNCCCN1CCOCC1)Nc1ccccc1 | -47.8
CCCCc1nnc(NC(=O)CSc2nc(O)c(-c3ccccc3)c(=O)[nH]2)s1 | 1.48
Cc1ccc(S(=O)(=O)NC(C)(C)CN2CCCCC2)cc1 | 3.77
O=C(c1ccco1)N1CCN=C1SCc1cccc(F)c1 | -6.98
COc1ccc(CNc2nnnn2C)cc1 | 20.9
O=C(CCOc1ccccc1)Nc1ccnn1C1CCN(Cc2ccccc2)CC1 | -50
CCOC(=O)N1CCN(C(=O)Cn2nc(C)n3nc(-c4ccc(OC)cc4)cc3c2=O)CC1 | 13.4
COCCCNC(=O)CCC(=O)Nc1ccc2nc(N3CCOCC3)cc(C)c2c1 | 4
COc1ccc(C(=O)C2CCN(C(=O)c3ccc(OC)cc3)CC2)cc1 | -77.1

SMILES | hERG current change (%, negative = inhibition) at 10uM [%]
CC1CCC(N2CCN(C(=O)c3ccccc3F)CC2)CC1.O=C(O)C(=O)O (centres unmarked) | -2.63
Cc1ccc(C)c(NS(=O)(=O)c2ccc(OCC(=O)N3CCOCC3)cc2)c1 | -7.34
COc1ccc(/C=N/NC(=O)CCn2c3ccccc3c3ccccc32)cc1O | 5.18
CCc1cccc(CC)c1NC(=O)CN1C2CCCC1CC(NC(=O)Nc1cccc(OC)c1)C2 (centres unmarked) | -7.7
Clc1cccc(OCCN2CCN(CCOc3cccc(Cl)c3)CC2)c1 | -70.8
Cc1ccc(CNC(=O)C2CCCC2)cc1 | 8.93
CNC(=O)C(=O)NCCN1CCN(C(=O)c2ccc([N+](=O)[O-])cc2)CC1 | -39.6
N#Cc1ccc(NC(=S)NC(=O)CCc2ccc(S(=O)(=O)N3CCOCC3)cc2)cc1 | 0.205
O=C(c1ccc(Cl)cc1)C1CCCN(Cc2ccc3c(c2)OCCO3)C1 (centres unmarked) | -73.5
COc1cc(CNCCCN2CCOCC2)c(Br)cc1OCC(=O)Nc1ccccc1C | -15.3
c1csc(C2C3=C(Nc4ncnn42)c2ccccc2OC3)c1 (centres unmarked) | 11.4
CC(C)c1ccc(NC2CCCN(C(=O)c3cccnc3)C2)cc1 (centres unmarked) | 0.148
O=C(N/N=C/c1ccc(N2CCOCC2)cc1)c1ccc(NS(=O)(=O)c2cccs2)cc1 | 9.69
NC(=O)Nc1cc(Cl)ccc1Cl | 2.21
COc1ccc(N(C(C)C(=O)NCCSCc2cccc(Cl)c2)S(C)(=O)=O)cc1 (centres unmarked) | -13.3
OCC1(Cc2ccccc2)CCN(Cc2cccc(F)c2F)CC1 | -11.3
CC(=O)O.COc1c(O)ccc(C2NC(=O)NC(C)=C2C(=O)Nc2ccccc2C)c1[N+](=O)[O-] (centres unmarked) | 31.9
COc1cccc(CNC(=O)CCC2CCCN(C(=O)Cc3ccccc3F)C2)c1 (centres unmarked) | -7.61
COc1ccc(C2=NOC(Cn3nc(C(=O)NCC4CC4)cc3-c3ccccc3)C2)cc1 (centres unmarked) | -65
COc1cc(OC)cc(C(=O)NCCCNC(=O)c2cccnc2)c1 | 7.43

Source: article PMC4336329 (PLoS ONE, 2015)
